In the supplement of paper PMC10933113:
± gives the uncertainty stated by the source.

System: THP-1
Experiment: CD54 surface expression induction over DMSO control (% over DMSO); higher = stronger dendritic cell activation
Details: exposure time: 24 h
Experimental: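 hCLAT-like CD54 and CD86 surface expression on THP1 cells after 24 h exposure at a single concentration (highest non-cytotoxic concentration, or 100-200 µM if not cytotoxic). Flow cytometry (iQue) was run on 5,000 live cells.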

Structure (SMILES)	CD54 surface expression induction
CC(C)(C)c1ccc(S)cc1 [4-tert-Butylbenzenethiol] (200 µM)	38.6 ± 14
NC(=S)NC(N)=S [2,4-Dithiobiuret] (200 µM)	15.9 ± 2.6
O=C(Nc1ccccc1)c1cc(Cl)ccc1O [5-Chlorosalicylanilide] (10 µM)	-4.26 ± 3.3
COc1cc(Nc2c(C#N)cnc3cc(OCCCN4CCN(C)CC4)c(OC)cc23)c(Cl)cc1Cl [Bosutinib] (100 µM)	-7.93 ± 2.6
CC(C)=CCC1C(=O)N(c2ccccc2)N(c2ccccc2)C1=O [Feprazone] (200 µM)	62.3 ± 3
O=C1Nc2ccccc2C1(c1ccc(O)cc1)c1ccc(O)cc1 [Oxyphenisatin] (100 µM)	15.6 ± 12
C=CC(=O)OCCOC(=O)CCC(=O)O [4-[2-(Acryloyloxy)ethoxy]-4-oxobutanoic acid] (200 µM)	-1.6 ± 8.8
C[n+]1cc2c3c(ccc2c2ccc4cc5c(cc4c21)OCO5)OCO3 [Sanguinarine] (10 µM)	36 ± 5.9
COC(=O)Nc1nc2cc(Sc3ccccc3)ccc2[nH]1 [Fenbendazole] (100 µM)	-38.1 ± 4.2
CCCCCCCCN [n-Octylamine] (100 µM)	-6.09 ± 0.05
COP(=O)(O)OP(=O)(O)OC [Dimethyl dihydrogen diphosphate] (200 µM)	-11.2 ± 2.4
Nc1ccc2cc3ccccc3cc2c1 [2-Aminoanthracene] (200 µM)	-52.5 ± 1.6
Oc1c(Br)cc(Br)c2cccnc12 [Broxyquinoline] (100 µM)	49.3 ± 18
c1ccc(CCNc2nc(-c3ccccc3)cs2)cc1 [Fanetizole] (200 µM)	-4.51 ± 4.3
Clc1ccc2c(c1)Nc1ccccc1S2 [2-Chlorophenothiazine] (100 µM)	-15.3 ± 22
CO[C@@H]1[C@H](OC(=O)/C=C/C=C/C=C/C=C/C(=O)O)CC[C@]2(CO2)[C@H]1[C@@]1(C)O[C@@H]1CC=C(C)C [Fumagillin] (100 µM)	4.2 ± 4.4
c1ccc2cc3c(ccc4ccccc43)cc2c1 [Benz(a)anthracene] (200 µM)	-2.28 ± 4.7
COC(=O)CCCCCCCC(=O)OC [Dimethyl nonanedioate] (200 µM)	-1.14 ± 2.1
CC(C)CC(NC(=O)OCC1c2ccccc2-c2ccccc21)C(=O)O (stereo in doubt) [N-(9-Fluorenylmethoxycarbonyl)-L-leucine] (100 µM)	-11.5 ± 0.49
CCCCCCCCCCCCCCCC[N+](C)(C)Cc1ccccc1 [Benzylhexadecyldimethylammonium chloride] (10 µM)	20.1 ± 7.5

Structure (SMILES)	CD54 surface expression induction
C/C=C/C=C/CCCCCCCO [Codlelure] (200 µM)	-18.9 ± 4
CCCCCCCC(=O)Oc1c(Br)cc(C#N)cc1Br [Bromoxynil octanoate] (100 µM)	-3.81 ± 2.4
O=C(N/N=C/c1ccccc1O)c1ccncc1 [Salinazid] (10 µM)	17.1 ± 8.6
O=C(O)Cn1c(C(=O)Nc2nc(-c3ccccc3Cl)cs2)cc2ccccc21 [Lintitript] (100 µM)	1.24 ± 1.1
CC(C)=CCOc1ccc(/C=C/C(=O)c2ccc(OCC=C(C)C)cc2OCC(=O)O)cc1 [Sofalcone] (100 µM)	-27.7 ± 3.9
O=C(O)c1cn(C2CC2)c2cc(N3CCNCC3)c(F)cc2c1=O [Ciprofloxacin] (100 µM)	-14.9 ± 5.8
COc1ccc2cc(CCC(C)=O)ccc2c1 [Nabumetone] (100 µM)	-12.2 ± 1.2
Cc1occc1S [2-Methyl-3-furanthiol] (200 µM)	36.6 ± 1.1
COc1ccc(C(=O)c2ccc(C)cc2)c(O)c1 [Mexenone] (300 µM)	-5.78 ± 3.4
Oc1ccc(/C=C/c2cc(O)cc(O)c2)cc1 [Resveratrol] (100 µM)	1.74 ± 6.8
CCCCc1ccc2[nH]c(NC(=O)OC)nc2c1 [Parbendazole*] (200 µM)	262 ± 39
N=C(N)NN=C(/C=C/c1ccc([N+](=O)[O-])o1)/C=C/c1ccc([N+](=O)[O-])o1 [Nitrovin] (10 µM)	76.1 ± 15
CCCCC1C(=O)N(c2ccccc2)N(c2ccc(O)cc2)C1=O (stereo not given) [Oxyphenbutazone] (10 µM)	2.37 ± 6.7
C/C=C/C=C/C=O [2,4-Hexadienal] (200 µM)	9.31 ± 6.7
O=C(CCCCCCC(=O)Nc1ccccc1)NO [Vorinostat (SAHA)] (100 µM)	4.99 ± 15
CC(=O)C1(C)CC2=C(CCCC2(C)C)CC1C (stereo not given) (100 µM)	4.57 ± 4.8
CCCCNC(=S)NCCCC [N,N'-Dibutylthiourea] (10 µM)	-6.77 ± 3.8
CC(C)CCCCCCCOC(=O)c1ccc(C(=O)OCCCCCCCC(C)C)c(C(=O)OCCCCCCCC(C)C)c1 [Triisodecyl trimellitate] (163 µM)	10.7 ± 46
CCCCCCCCCCCCOCCO [2-(Dodecyloxy)ethanol] (200 µM)	34.2 ± 20
CN(C)c1ccc(SC#N)cc1 [4-(Dimethylamino)phenylthiocyanate] (10 µM)	-9.74 ± 4.1
